Source: PubChem BioAssay (National Center for Advancing Translational Sciences (NCATS))
KDM4E inh: qHTS Assay for Inhibitors of Human Jumonji Domain Containing 2E (JMJD2E); JMJD2E catalytic domain, FDH-coupled NADH fluorescence (FDH is formaldehyde dehydrogenase); Lysine-specific demethylase 4E (Homo sapiens), B2RXH2; AID 2147, 2009; 230,000 tested, 1.6% active; Potency, µM (highest dose often 57.1 µM), for the others: top-dose activity change, negative = inhibition, hits mostly inhibitors; active = well fitted inhibition curve with a large enough effect, not every such curve was filed as active; inconclusive = small, poorly fitted or top-dose-only effect, or another doubt; inactive = no such curve, though single readings can be large or run the other way;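 note: potency is the fitted concentration of half-maximal effect; 0% = wells with enzyme and -100% = buffer wells without enzyme; nearly all actives have a fitted effect of over 50% in size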
Target sequence (B2RXH2 1-337 limits assumed): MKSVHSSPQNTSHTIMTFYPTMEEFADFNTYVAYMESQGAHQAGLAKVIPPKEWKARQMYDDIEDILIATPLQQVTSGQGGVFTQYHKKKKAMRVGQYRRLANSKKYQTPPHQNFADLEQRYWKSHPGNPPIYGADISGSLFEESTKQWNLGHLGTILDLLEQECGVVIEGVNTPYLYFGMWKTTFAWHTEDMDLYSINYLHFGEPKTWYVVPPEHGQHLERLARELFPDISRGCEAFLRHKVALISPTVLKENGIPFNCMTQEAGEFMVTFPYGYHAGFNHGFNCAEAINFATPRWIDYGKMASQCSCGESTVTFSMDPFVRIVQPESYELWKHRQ
Tau ThT inhib: qHTS for Inhibitors of Tau Fibril Formation, Thioflavin T Binding; Microtubule-associated protein tau (Homo sapiens), P10636; recombinant tau K18 P301L, heparin-induced fibrillization, ThT fluorescence; Potency, µM (doses to about 57.4 µM), for the others: top-dose activity, negative = inhibition, usual class: inhibitors; 270,000 tested, 2.1% active; AID 1460, 2008; note: potency is the fitted concentration of half-maximal effect; nearly all actives have a fitted effect of over 55% in size
Target sequence (P10636 561-689 P618L limits assumed): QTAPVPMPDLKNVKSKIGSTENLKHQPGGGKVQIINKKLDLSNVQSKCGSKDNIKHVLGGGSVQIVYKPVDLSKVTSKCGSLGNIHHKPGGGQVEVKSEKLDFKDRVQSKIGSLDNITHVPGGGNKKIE
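Tau K18 P301L fragment (15 uM unlabeled plus 0.24 uM Alexa 594-labeled) in 100 mM sodium acetate pH 7 with compound, fibrillization induced by 20 uM heparin for 6 hr at 37 C. Thioflavin T (30 uM) added, fluorescence read after 1 hr (ex 450, em 510 nm).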
Tau fluor cs: Counterscreen qHTS for Inhibitors of Tau Fibril Formation, Fluorescence Polarization. Potency, µM (highest dose often 57.7 µM), for inactives: top-dose activity change, negative = decrease. 280,000 tested, 0.93% active. tau K18 P301L Alexa594 fluorescence, heparin fibrillization. AID 1463, 2008; note: potency is the fitted concentration of half-maximal effect; nearly all actives have a fitted effect of over 55% in size
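Human K18 P301L tau (15 uM unlabeled plus 0.24 uM Alexa 594-labeled, final) in 100 mM sodium acetate pH 7 was mixed with compound and 20 uM heparin and incubated 6 hr at 37 C.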
FBPA coupling cs: qHTS Assay for Inhibitors of Fructose-1,6-bisphosphate Aldolase from Giardia Lamblia: Coupling assay counterscreen; coupling enzyme system counterscreen, AmpLite Red fluorescence; activity change, negative = inhibition, % at 58.2 µM, hits read low; 290,000 tested, 0.67% active; in the data active = activity change below about -30%
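Counterscreen lacking aldolase: glyceraldehyde-3-phosphate coupling-enzyme reagent preincubated 10 min at RT with compound (at 57.5 uM final), then substrate/coupling system with AmpLite Red added; fluorescence read at 525/598 nm after 20 min RT.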
Tau fibril FP: qHTS for Inhibitors of Tau Fibril Formation, Fluorescence Polarization | Microtubule-associated protein tau (Homo sapiens), P10636 | K18 P301L tau heparin fibrillization, Alexa594 FP, 6 h | Potency, µM (doses to about 57.7 µM), for inactives: top-dose activity, negative = inhibition, usual class: inhibitors | 280,000 tested, 0.39% active | AID 1468, 2008; note: potency is the fitted concentration of half-maximal effect; nearly all actives have a fitted effect of over 55% in size
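Heparin (20 uM) drove fibril formation of recombinant tau K18 P301L, 15 uM unlabeled with 0.24 uM Alexa 594 label, for 6 hr at 37 C in 100 mM sodium acetate pH 7. Fluorescence polarization (555/632 nm) read 1 hr after 30 uM ThT.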
* = called active by the depositor; [ ] = dose if it differs, or a comment. Only some compounds are listed: those with a hit (about 3% of all), similar ones and a draw of the others. Unless noted, calls come from the whole dose curve; as a rule, active = well fitted curve in the direction sought with a large enough effect; inconclusive = small, poorly fitted or top-dose-only effect, or another doubt; inactive = no such curve, though single readings can be large; an effect the other way counts as inactive or inconclusive. Unless noted, % is set by controls: 0 for no effect and ±100 for the full control effect.

What do the screens show for `CCOc1ccc(CNC(=O)CCCn2c(=O)c3cccn3c3ccc(F)cc32)cc1`?
Tau ThT inhib: 6%; Tau fluor cs: -22%; Tau fibril FP: -13%

How did Cc1ccccc1Oc1cc(-n2ncc(Cl)c(Cl)c2=O)ncn1 do in these assays?
KDM4E inh: 2%; Tau ThT inhib: 10µM*; Tau fluor cs: -12%; FBPA coupling cs: 2; Tau fibril FP: inconclusive

How did Cc1ccc(C)c(N2CCN(C(=O)C(C)n3c(C)c4cnn(-c5ccccc5)c(=O)c4c3C)CC2)c1 (stereo unspecified) do in these assays?
Tau ThT inhib: -14%; Tau fluor cs: -15%; Tau fibril FP: 0%

Results for OCCCNC(=S)Nc1ccc2nc(-c3ccccn3)c(-c3ccccn3)nc2c1 ?
KDM4E inh: inconclusive; Tau ThT inhib: -5%; Tau fluor cs: 2%; FBPA coupling cs: -33*; Tau fibril FP: -2%

What do the screens show for `Cc1nc(NC(=O)c2cc3c(C)nn(-c4ccccc4)c3s2)sc1C(=O)Nc1ccccc1`?
KDM4E inh: -29%; Tau ThT inhib: -19%; Tau fluor cs: -22%; FBPA coupling cs: -2; Tau fibril FP: inconclusive

How did CCc1n[nH]c(=S)n1/N=C/c1cc(OC)cc([N+](=O)[O-])c1O do in these assays?
KDM4E inh: 2%; Tau ThT inhib: 5µM*; Tau fluor cs: -28%; FBPA coupling cs: -1; Tau fibril FP: -16%

Results for Cc1ccc(-c2nc(N)sc2C)cc1 ?
KDM4E inh: -1%; Tau ThT inhib: -17%; Tau fluor cs: -10%; FBPA coupling cs: -1; Tau fibril FP: 15%

Results for CCOc1ccccc1Nc1ccc2cc(S(=O)(=O)N3CCCCC3)ccc2n1 ?
Tau ThT inhib: 0%; Tau fluor cs: inconclusive; Tau fibril FP: 12%

Results for [O-]/C(=C(\C(=S)Nc1cccc2ccccc12)[n+]1cccc(CO)c1)c1ccc(Cl)s1 ?
KDM4E inh: 13µM*; Tau ThT inhib: 14µM*; Tau fluor cs: inconclusive; FBPA coupling cs: -30; Tau fibril FP: inconclusive

What do the screens show for `Cc1cccc(CN2CC34C=CC(CC3S2(=O)=O)O4)c1` (stereo unspecified)?
FBPA coupling cs: 3

How did COC(=O)c1ccc(=O)n(Cc2ccco2)c1 do in these assays?
KDM4E inh: 32µM*; Tau ThT inhib: -15%; Tau fluor cs: -11%; FBPA coupling cs: 2; Tau fibril FP: 10%

What do the screens show for `COc1ccc(NC(=S)Nc2cccc3cnccc23)cc1`?
KDM4E inh: -24%; Tau ThT inhib: inconclusive; Tau fluor cs: -21%; FBPA coupling cs: -37*; Tau fibril FP: inconclusive

What do the screens show for `COc1ccc(/C=C/C(=O)c2ccc(Cl)s2)cc1O`?
KDM4E inh: -28%; Tau ThT inhib: 7.9µM*; Tau fluor cs: inconclusive; FBPA coupling cs: -2; Tau fibril FP: inconclusive

Results for N#CC12COC3(CCCCC3C1(C#N)C#N)OC2=N (stereo unspecified) ?
KDM4E inh: inconclusive; Tau ThT inhib: 14µM*; Tau fluor cs: -22%; FBPA coupling cs: -5; Tau fibril FP: inconclusive

Results for CCc1ccc(C(=O)c2cn(Cc3ccc(F)cc3)c3cc(OC)c(OC)cc3c2=O)cc1 ?
Tau ThT inhib: -16%; Tau fluor cs: -20%; Tau fibril FP: -7%

What do the screens show for `C=C1CCN(C(CC(C)C)C(=O)NCc2ccc(OC)cc2)S(=O)(=O)c2ccccc21` (stereo unspecified)?
FBPA coupling cs: 0

Results for O=C(/C=C/c1ccc(N2CCCCC2)c([N+](=O)[O-])c1)c1ccc(O)cc1 ?
KDM4E inh: 2%; Tau ThT inhib: 11µM*; Tau fluor cs: 16µM*[quencher]; FBPA coupling cs: -1; Tau fibril FP: inconclusive

What do the screens show for `O=C(O)CCc1cc(I)c(O)c(I)c1`?
Tau ThT inhib: -14%; Tau fluor cs: -11%; Tau fibril FP: 9%

What do the screens show for `CC1(C)N([O-])c2cc([N+](=O)[O-])ccc2[N+]1=O`?
KDM4E inh: -27%; Tau ThT inhib: 2µM*; Tau fluor cs: inconclusive; FBPA coupling cs: -63*; Tau fibril FP: 8.9µM*

How did COc1ccc(NC(=O)c2cc3c(s2)-c2c(C)cccc2OC3)c(OC)c1 do in these assays?
Tau ThT inhib: inconclusive; Tau fluor cs: inconclusive; Tau fibril FP: -2%

Results for c1ccc(Cc2nnc3n2N=C(c2ccccc2)CS3)cc1 ?
KDM4E inh: 7%; Tau ThT inhib: 2%; Tau fluor cs: 2%; FBPA coupling cs: -54*; Tau fibril FP: 1%

How did CCOC(=O)C1=C(CC)Nc2ccccc2N=C1NC(=O)Nc1ccc(Cl)c(Cl)c1 do in these assays?
KDM4E inh: -11%; Tau ThT inhib: inconclusive; Tau fluor cs: inconclusive; FBPA coupling cs: -4; Tau fibril FP: 13µM*

What do the screens show for `CC(=O)O[C@@H]1CC[C@@]2(C)[C@H](C1)[C@H](OC(C)=O)C[C@@H]1[C@@H]2C[C@H]2[C@@H]3CN4C[C@H](C)CC[C@H]4[C@H](C)[C@H]3CC[C@@]12O`?
FBPA coupling cs: 1

Results for COC(=O)c1ccc([C@H]2Nc3ccc(S(=O)(=O)Nc4ccc(F)cc4)cc3[C@H]3C=CC[C@H]32)cc1 ?
Tau ThT inhib: inconclusive; Tau fluor cs: inconclusive; Tau fibril FP: -5%

What do the screens show for `CCCC(=Nc1ccc(N)cc1)C1=C(O)C(C(=O)OC)C(C)(C)CC1=O` (stereo unspecified)?
KDM4E inh: inconclusive; Tau ThT inhib: 7.9µM*; Tau fluor cs: 7.1µM*[quencher]; FBPA coupling cs: -41*; Tau fibril FP: 14µM*

How did NC(=S)n1[nH]c(-c2ccc([N+](=O)[O-])cc2)c(N=Nc2cccc(Cl)c2)c1=O do in these assays?
KDM4E inh: -7%; Tau ThT inhib: 13µM*; Tau fluor cs: 14µM*[quencher]; FBPA coupling cs: 3; Tau fibril FP: 6%

What do the screens show for `Oc1cccc(/C=N/NC(=S)NCCN2CCOCC2)c1O`?
KDM4E inh: 25µM*; Tau ThT inhib: -21%; Tau fluor cs: -13%; FBPA coupling cs: -34*; Tau fibril FP: -4%

How did CCCCOc1ccc(C(=O)NCc2cn3cccc(C)c3n2)cc1 do in these assays?
Tau ThT inhib: 16%; Tau fluor cs: 11%; Tau fibril FP: -9%

How did CCc1cc(=O)[nH]c(-n2[nH]c(-c3ccccc3)cc2=O)n1 do in these assays?
KDM4E inh: -11%; Tau ThT inhib: -16%; Tau fluor cs: -8%; FBPA coupling cs: 3; Tau fibril FP: 1%
